Read-out in experiment [1]: Vascular endothelial growth factor receptor 2 (Homo sapiens) (UniProt P35968)
Description: BSK_4H_VEGFRII: BioMAP Diversity Plus: 4H Assay for Vascular endothelial growth factor receptor 2 (VEGFR2) Biomarker Activity (AID 2283031). The settings on record: primary human endothelial cells (HUVEC); actives raise or lower the signal. A digest of the protocol:
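ELISA read-out of VEGFRII in primary human umbilical vein endothelium, taken 24 h after chemical treatment. Responses are expressed relative to DMSO, with bidirectional fitting.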

Read-out in experiment [2]: Human Leukocyte Antigen - DR isotype (HLADR), HLA-DRA (gene 3122)
Nature of the experiment: BSK_BE3C_HLADR: BioMAP Diversity Plus: BE3C Assay for Human Leukocyte Antigen - DR isotype (HLADR) Biomarker Activity (AID 2283032). As to conditions: primary human bronchial epithelial cells; actives raise or lower the signal. Summed up: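 Human primary bronchial epithelial cells (BE3C system) exposed to compound for 24 hours; cell-surface HLA-DR measured by ELISA, fitted bidirectionally relative to DMSO. Total protein by SRB in parallel cultures tracked cytotoxicity.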

Read-out in experiment [3]: Vascular cell adhesion molecule 1 (VCAM1), VCAM1 (gene 7412)
Nature of the experiment: BSK_4H_VCAM1: BioMAP Diversity Plus: 4H Assay for Vascular cell adhesion molecule 1 (VCAM1) Biomarker Activity (AID 2283033). The settings on record: primary human endothelial cells (HUVEC); actives raise or lower the signal. A digest of the protocol:
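Primary human umbilical vein endothelial cells, 4H stimulation system, treated for 24 h; cell-surface VCAM-1 quantified by ELISA. Bidirectional fitting against DMSO; cytotoxicity tracked by SRB total-protein staining in parallel cultures.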

Read-out in experiment [4]: Interferon-gamma inducible Protein 10 (IP10), CXCL10 (gene 3627)
Nature of the experiment: BSK_BE3C_IP10: BioMAP Diversity Plus: BE3C Assay for Interferon-gamma inducible Protein 10 (IP10) Biomarker Activity (AID 2283034). As to conditions: primary human bronchial epithelial cells; actives raise or lower the signal. A digest of the protocol: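 Primary human bronchial epithelial cells, with IP-10 measured by ELISA 24 hours after chemical dosing. Bidirectional fit against DMSO; cytotoxicity checked by SRB total protein staining in parallel cultures.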

Read-out in experiment [5]: Monokine induced gamma interferon (MIG), CXCL9 (gene 4283)
Nature of the experiment: BSK_BE3C_MIG: BioMAP Diversity Plus: BE3C Assay for Monokine induced gamma interferon (MIG) Biomarker Activity (AID 2283035). As to conditions: primary human bronchial epithelial cells; actives raise or lower the signal. A digest of the protocol:
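ELISA read-out of MIG in human lung bronchial epithelial primary cultures, 24 h post-dosing. Bidirectional curve fit vs DMSO baseline.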

Read-out in experiment [6]: Transforming growth factor beta 1 (TGFb1), TGFB1 (gene 7040)
Description: BSK_BE3C_TGFb1: BioMAP Diversity Plus: BE3C Assay for Transforming growth factor beta 1 (TGFb1) Biomarker Activity (AID 2283036). The settings on record: primary human bronchial epithelial cells; actives raise or lower the signal. A digest of the protocol:
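Primary human bronchial epithelial cells dosed with chemical; TGF-b1 measured by ELISA 24 h after dosing. Bidirectional curve fitting against DMSO negative control; SRB total-protein staining in parallel cultures gauged cytotoxicity.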

Read-out in experiment [7]: Plasminogen activator inhibitor-1 (PAI1), SERPINE1 (gene 5054)
Description: BSK_BE3C_PAI1: BioMAP Diversity Plus: BE3C Assay for Plasminogen activator inhibitor-1 (PAI1) Biomarker Activity (AID 2283037). The settings on record: primary human bronchial epithelial cells; actives raise or lower the signal. A digest of the protocol:
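Primary human bronchial epithelial cells (BE3C system) exposed 24 h; PAI-1 quantified by ELISA. Parallel sulforhodamine B staining of total protein flags cytotoxicity. Bidirectional fit versus DMSO.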

Read-out in experiment [8]: urokinase plasminogen activator (uPA), PLAU (gene 5328)
Nature of the experiment: BSK_BE3C_uPA: BioMAP Diversity Plus: BE3C Assay for urokinase plasminogen activator (uPA) Biomarker Activity (AID 2283038).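 As to outcome: uPA protein level quantified by ELISA in cell cultures; uPA read one day after compound addition.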 As to conditions: primary human bronchial epithelial cells; actives raise or lower the signal. Summed up:
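Bronchial epithelial cells (human, primary); chemical 24 h; uPA by ELISA; bidirectional fit vs DMSO. SRB (0.1%, after 10% TCA fixation, 560 nm) in parallel cultures for cytotoxicity.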

Read-out in experiment [9]: Urokinase-type plasminogen activator receptor (uPAR), PLAUR (gene 5329)
Description: BSK_BE3C_uPAR: BioMAP Diversity Plus: BE3C Assay for Urokinase-type plasminogen activator receptor (uPAR) Biomarker Activity (AID 2283039).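 Also: uPAR protein level measured by ELISA on the cells; cells exposed to compound for one day before measurement.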 As to conditions: primary human bronchial epithelial cells; actives raise or lower the signal. A digest of the protocol:
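Primary human bronchial epithelial cells dosed for 24 h; uPAR quantified by ELISA with bidirectional fitting against DMSO. Overt cytotoxicity assessed in parallel cultures by SRB total-protein staining (0.1% SRB, 560 nm).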

Read-out in experiment [10]: Interleukin-6 (IL6), IL6 (gene 3569)
Nature of the experiment: BSK_CASM3C_IL6: BioMAP Diversity Plus: CASM3C Assay for Interleukin-6 (IL6) Biomarker Activity for (AID 2283040). As to conditions: primary human coronary artery smooth muscle cells; actives raise or lower the signal.

Read-out in experiment [11]: Tissue plasminogen activator (tPA), PLAT (gene 5327)
Description: BSK_BE3C_tPA: BioMAP Diversity Plus: BE3C Assay for Tissue plasminogen activator (tPA) Biomarker Activity (AID 2283041).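 Also: tPA level quantified by ELISA one day after compound addition.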 The settings on record: primary human bronchial epithelial cells; actives raise or lower the signal. A digest of the protocol:
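Primary human bronchial epithelial cells in the BE3C system, exposed to compound for 24 h. tPA was quantified by ELISA; DMSO served as baseline, with gain or loss of signal fitted. Cytotoxicity checked in parallel cultures by SRB total-protein staining.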

Read-out in experiment [12]: Interleukin-8 (IL8), CXCL8 (gene 3576)
Nature of the experiment: BSK_CASM3C_IL8: BioMAP Diversity Plus: CASM3C Assay for Interleukin-8 (IL8) Biomarker Activity (AID 2283042).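 Also: IL-8 protein level quantified by ELISA.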 The settings on record: primary human coronary artery smooth muscle cells; actives raise or lower the signal.

Read-out in experiment [13]: Human Leukocyte Antigen - DR isotype (HLADR), HLA-DRA (gene 3122)
Description: BSK_CASM3C_HLADR: BioMAP Diversity Plus: CASM3C Assay for Human Leukocyte Antigen - DR isotype (HLADR) Biomarker Activity (AID 2283043).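 Also: cell-surface HLA-DR protein level quantified by ELISA.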 The settings on record: primary human coronary artery smooth muscle cells; actives raise or lower the signal.

Read-out in experiment [14]: Macrophage colony-stimulating factor (MCSF), CSF1 (gene 1435)
Description: BSK_CASM3C_MCSF: BioMAP Diversity Plus: CASM3C Assay for Macrophage colony-stimulating factor (MCSF) Biomarker Activity (AID 2283044).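 Also: M-CSF protein amount quantified by ELISA after 24 h exposure.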 The settings on record: primary human coronary artery smooth muscle cells; actives raise or lower the signal.

Read-out in experiment [15]: Low-density lipoprotein receptor (LDLR), LDLR (gene 3949)
Description: BSK_CASM3C_LDLR: BioMAP Diversity Plus: CASM3C Assay for Low-density lipoprotein receptor (LDLR) Biomarker Activity (AID 2283045).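 Also: LDLR protein level on the cell surface quantified by ELISA.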 The settings on record: primary human coronary artery smooth muscle cells; actives raise or lower the signal.

Read-out in experiment [16]: Monocyte Chemoattractant Protein-1 (MCP1), CCL2 (gene 6347)
Nature of the experiment: BSK_CASM3C_MCP1: BioMAP Diversity Plus: CASM3C Assay for Monocyte Chemoattractant Protein-1 (MCP1) Biomarker Activity (AID 2283046).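 Also: MCP-1 level quantified by ELISA 24 h after dosing.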 As to conditions: primary human coronary artery smooth muscle cells; actives raise or lower the signal.

Experiment [17] in a line: BSK_CASM3C_Proliferation: Cell Proliferation Assessment in the BioMAP Diversity Plus: CASM3C Assay (AID 2283047).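 Also: sulforhodamine B total protein stain as relative cell number at 560 nm; sub-confluent cells exposed 48 h before staining; fitted both ways against DMSO so gain or loss of cell number.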 The settings on record: primary human coronary artery smooth muscle cells.
Read-out in experiment [18]: Monokine induced gamma interferon (MIG), CXCL9 (gene 4283)
Nature of the experiment: BSK_CASM3C_MIG: BioMAP Diversity Plus: CASM3C Assay for Monokine induced gamma interferon (MIG) Biomarker Activity (AID 2283048).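 Also: MIG protein level measured by ELISA.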 As to conditions: primary human coronary artery smooth muscle cells; actives raise or lower the signal.

Read-out in experiment [19]: serum amyloid A (SAA), SAA1 (gene 6288)
Nature of the experiment: BSK_CASM3C_SAA: BioMAP Diversity Plus: CASM3C Assay for serum amyloid A (SAA) Biomarker Activity (AID 2283049).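 Also: SAA protein level quantified by ELISA.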 As to conditions: primary human coronary artery smooth muscle cells; actives raise or lower the signal.

The nature of experiment [20]: BSK_CASM3C_SRB: Viability Assessment in the BioMAP Diversity Plus: CASM3C Assay (AID 2283050). As to conditions: primary human coronary artery smooth muscle cells.

Activity calls are given as the source filed them. The calls were made as follows: active = hit-call score of the fitted dose curve at least 0.9, where 1 is the maximum; inactive = score below 0.9.

Regarding `COc1ccc2c(c1)c(CC(=O)O)c(C)n2C(=O)c1ccc(Cl)cc1`, the result in experiment [1], in experiment [2], in experiment [3], in experiment [4], in experiment [5] and in [6] was inactive. In addition, the outcome in [7], in experiment [8], in experiment [9], in [10], in [11] and in [12] was inactive. The outcome in [13], in experiment [14], in [15], in [16], in experiment [17] and in experiment [18] was inactive. In addition, the outcome in experiment [19] and in [20] was inactive.

Regarding `COc1ccc(S(=O)(=O)N2C(=O)[C@@](c3ccccc3OC)(N3C[C@H](O)C[C@H]3C(=O)N(C)C)c3cc(Cl)ccc32)c(OC)c1`, the result in [1], in experiment [2], in experiment [3], in [4], in [5] and in experiment [7] was inactive. In addition, the outcome in experiment [8], in [9], in experiment [10], in [11], in [12] and in [13] was inactive. Moreover, the result in experiment [14], in [15], in experiment [16], in [17], in experiment [18] and in [19] was inactive. For the same compound, the result in experiment [20] was inactive.

As to `CCCCCCCCCCCCCCCC`, the result in [1], in experiment [2], in experiment [3], in experiment [4], in [5] and in experiment [6] was inactive. Besides, the outcome in experiment [7], in experiment [8], in experiment [9], in experiment [10], in [11] and in experiment [12] was inactive. For the same compound, the result in [13], in experiment [14], in [15], in [16], in [17] and in [18] was inactive. Besides, the outcome in [19] and in [20] was inactive.

For `Cc1ccc(C(C)C)c(O)c1`, the outcome in experiment [1], in [2], in experiment [3], in experiment [4], in [5] and in [6] was inactive. In addition, the outcome in experiment [7], in [8], in experiment [9], in experiment [10], in experiment [11] and in [12] was inactive. The outcome in experiment [13], in experiment [14], in [15], in experiment [16], in experiment [17] and in experiment [18] was inactive. Moreover, the result in experiment [20] was inactive.

By AC50 is commonly meant the midpoint of the concentration-response curve, whichever way the signal moves. As to `Cc1nc(-c2ccc3c(c2)CCN(CCC2CCC(NC(=O)/C=C/c4ccc(F)cc4)CC2)CC3)no1` (configuration not stated), the outcome in experiment [1], in experiment [7], in experiment [9], in experiment [10], in experiment [11] and in [12] was inactive. The result in experiment [14] and in experiment [15] was inactive. Further, the AC50 in [2] is 12.8 µM (active); in experiment [3] it was 9.3 µM (active); in experiment [4], 15 µM (active); in [5], 13.5 µM (active); in experiment [8], 9.94 µM (active); in [13], 9.3 µM (active). For the same compound, the AC50 was 13.8 µM (active) in [16]; 5.83 µM (active) in experiment [17]; 11.7 µM (active) in experiment [18]; 9.3 µM (active) in [19]; 9.3 µM (active) in experiment [20].

For `Clc1cc(Cl)c(Cl)cc1Cl`, the result in [1], in experiment [2], in experiment [3], in [4], in [5] and in experiment [6] was inactive. Moreover, the outcome in [7], in experiment [8], in experiment [9], in [10], in [11] and in experiment [12] was inactive. The outcome in experiment [13], in [14], in experiment [15], in experiment [16], in [17] and in [18] was inactive. Also, the result in [19] and in experiment [20] was inactive.

Take `C[Si]1(C)O[Si](C)(C)O[Si](C)(C)O[Si](C)(C)O1`: the outcome in experiment [1], in experiment [2], in experiment [3], in [4], in experiment [5] and in experiment [6] was inactive. The outcome in experiment [7], in experiment [8], in experiment [9], in experiment [10], in experiment [11] and in experiment [12] was inactive. Further, the result in [13], in experiment [14], in experiment [15], in experiment [16], in [17] and in [18] was inactive. Besides, the result in experiment [19] and in [20] was inactive.

Values taken from PubChem BioAssay (EPA / NIEHS).
